Consider 85 compounds from PubChem BioAssay AID588692 (Broad Institute, 2011).

The whole screen tested about 360,000 compounds, of which about 830 (0.23%) were called active.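 The calls were made as follows: active = mean luciferase reporter signal, scaled so untreated is 0 and the glycosylation-blocking control 100, at or above a set limit in every replicate; inconclusive = mean reaches the limit but not every replicate does; inactive = mean below the limit.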 The list comes from a sample in which actives are over-represented; it also holds similar structures and randomly drawn compounds.

The experiment in a line: D54 reporter luminescence gain compounds – D54 ERlucT cells, set 2, N-linked glycosylation inhibitor project, primary screen (AID 588692).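 Also: luciferase carries N-glycosylation sites so blocking glycosylation raises the light; 0% = median of neutral control wells and 100% = median of 100 nM tunicamycin wells.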 Conditions: D54 ERlucT glycosylation luciferase reporter, 24 h; at 12.5 µM; active compounds read high; percent of 100 nM tunicamycin response.
With `Fc1ccc2nc(-c3ccccc3)nc(SCc3nnc(-c4ccccc4)o3)c2c1`, the reporter increase was -4.84% (inactive).
Consider `C1CC1Cc1noc(CN2CCN(CC3CC3)CC2)n1`, for which the reporter increase was -0.901% (inactive).
For `O=C(Nc1ccccc1F)c1ccc(S(=O)(=O)N2CCCCCC2)cc1` the value was -0.684% (inactive); for `CCOC(=O)C1CCCN(Cc2nc(N)nc(Nc3ccc(C)cc3)n2)C1` (stereo not given), 1.57% (inactive).
Under `CCOCCCNC(=S)N1CCC(NC(=O)C2CCCCC2)CC1` stands -1.17% (inactive); under `COc1ccc(-c2c(C#N)cnc(C)c2C)c(O)c1OC`, 1.16% (inactive); under `COCCCNC(=O)c1cccc2c(-c3ccc(O)c(OC)c3)coc12`, 31.5% (active).
Turning to `Cc1ccc(NNC(=O)c2cccs2)cc1Cl`, the reporter increase was 1.56% (inactive).
Under `Cc1nc(-c2ccccc2)sc1-c1nnc(C2CC2)o1` stands 0.986% (inactive).
On to `CCOC(=O)c1cc2cc(-c3c(C(=O)OCC)oc4cc(O)cc(O)c4c3=O)ccc2o1`, for which the reporter increase was -0.142% (inactive).
For the compound `O=C(Cc1ccccc1)Nc1ccc(C(=O)Nc2ccccc2C(=O)O)cc1`, the reporter increase is 1.55% (inactive).
`COc1ccc(N2CCN(S(=O)(=O)c3cc4c5c(c3)C(C)C(=O)N5CCC4)CC2)cc1` (stereo not given): the reporter increase is -1.71% (inactive).
`COc1ccc([C@@H]2[C@@H]3C(=O)N(C(C)(C)C)C(=O)[C@@H]3[C@]3(Cc4ccccc4)C(=O)N(c4cccc(Br)c4)C(=O)N23)cc1`: the reporter increase is 36.7% (active).
Under `CN(C(=O)CSc1nnc(-c2ccc3c(c2)OCO3)o1)C1CCS(=O)(=O)C1` (stereo not given) stands 1% (inactive); under `C[C@H](CO)N1C[C@H](C)[C@H](CN(C)CC2CC2)Oc2ccc(NC(=O)CCN3CCOCC3)cc2C1=O`, 1.29% (inactive); under `CCN(CC)CCNCC(=O)Nc1ccc(Oc2ccccc2)cc1`, 0.423% (inactive).
As for `Cn1c(=O)[nH]c2c(c(C(=O)O)nn2C)c1=O`, the reporter increase is -0.816% (inactive).
For the compound `N#Cc1cc([N+](=O)[O-])ccc1NCC1CCCO1` (stereo not given), the reporter increase is -0.076% (inactive).
Under `O=c1ccc2cc(S(=O)(=O)NCCCc3ccccc3)ccc2[nH]1` stands -0.159% (inactive); under `Cc1cc(Cl)ccc1N1C(=O)CC(SCCC(=O)O)C1=O` (stereo not given), 1.84% (inactive).
Regarding `O=C(Nc1cccc(Cc2ccccc2)c1)Nc1ccc2nc([C@@H]3O[C@H](CO)[C@@H](O)[C@H](O)[C@H]3O)[nH]c2c1`, the reporter increase is 0.008% (inactive).
Under `CCOC(=O)[C@H]1[C@H]2COc3ccc(OC)cc3[C@@H]2N2C(=O)c3ccc(F)cc3NC(=O)[C@@]12C` stands 7.58% (inactive); under `C[C@@H]1CN([C@@H](C)CO)C(=O)c2cc(Br)cnc2O[C@@H]1CN(C)C(=O)C1CCCCC1`, -0.264% (inactive); under `CC(C)OCCCNC(=S)N1CCC(C(=O)c2ccc3c(c2)OCCO3)CC1`, -1.26% (inactive).
In the case of `COc1ccccc1C(=O)COC(=O)CSCC(=O)Nc1cc(C)on1`, the reporter increase is 1.73% (inactive).
For `CCCc1nc2ccccc2c(C(=O)OCc2nnc(-c3cc(OC)c(OC)c(OC)c3)o2)c1CC` the value was 1.91% (inactive); for `O=C(CCl)Nc1ccc(Sc2ccc(NC(=O)CCl)cc2)cc1`, 41% (active).
Under `CC[C@@]12C(=O)N(c3ccccc3)C(=O)N1[C@H](c1ccc(Br)cc1)[C@@H]1C(=O)N(C(C)(C)C)C(=O)[C@@H]12` stands -1.3% (inactive); under `CCc1ccccc1NC(=O)Cc1cn(C)c2ccccc12`, 0.183% (inactive).
As to `CCC1=C(OC(=O)N(CC)CC)N2C(=O)OC(=NCCc3c[nH]c4ccccc34)[C@]2(C)[C@H]2C1=CC[C@H]1C(=O)N(CC)C(=O)[C@H]12`, the reporter increase was -4.07% (inactive).
Regarding `Cc1ccc2c(c1)NC(=O)[C@@]1(C)[C@@H](c3ccccc3)[C@H]3COc4ccc(Cl)cc4[C@@H]3N1C2=O`, the reporter increase was 19.6% (inactive).
`O=C(O[C@H]1[C@H](Cc2ccccc2)NS(=O)(=O)[C@H]2C[C@@H]3C=C[C@]12O3)c1ccc([N+](=O)[O-])cc1`: the reporter increase is 2.96% (inactive).
For `Cn1c(CCN2CCN(c3ccccn3)CC2)nc2cc(NS(=O)(=O)c3ccc(F)cc3)ccc21` the value was -5.5% (inactive).
As for `CSc1ccc(/C=N/N2CCN(Cc3ccccc3Cl)CC2)cc1`, the reporter increase was 2.53% (inactive).
Under `CCN(CC(=O)Nc1c(F)cccc1F)C(=O)C1CCC1` stands 0.369% (inactive).
Under `Cc1cccc(N2C(=O)N3[C@H](c4ccc(F)cc4)[C@@H]4C(=O)N(C5CCCCC5)C(=O)[C@@H]4[C@]3(Cc3ccccc3)C2=O)c1` stands 78.2% (active); under `Cc1ccc(C)c(NC(=O)C2Cc3ccccc3CN2C(=O)OCc2ccccc2)c1` (stereo not given), -1.83% (inactive).
For `Cc1cc2oc(=O)cc(CN(C)Cc3ccccc3)c2cc1Cl` the value was 0.116% (inactive).
`COc1cccc(C(=O)N2CCC(n3nccc3NC(=O)C3CCOC3)CC2)c1` (stereo not given): the reporter increase was 0.842% (inactive).
With `O=C(NCC1CCCO1)C(C(=O)c1ccccc1)n1cc(Cl)ccc1=O` (stereo not given), the reporter increase is 1.12% (inactive).
On to `CCN(CC)CCOc1ccc2c(c1)C(=NNC(=O)c1ccccn1)c1cc(OCCN(CC)CC)ccc1-2`, for which the reporter increase was 68.7% (active).
As to `CN(C)S(=O)(=O)c1ccc(N2CCCC2)c(C(=O)Nc2cccc(F)c2)c1`, the reporter increase is 48.8% (active).
Consider `CC1(C)Cc2c(cnn2-c2cccc(F)c2)C(NC(=O)c2cc[n+]([O-])cc2)C1` (stereo not given), for which the reporter increase is 1.53% (inactive).
Under `COc1cccc(C(NC(C)=O)c2nc(-c3ccccc3OC)cs2)c1` (stereo not given) stands 62.8% (active).
Turning to `Cc1[nH]n(C(N)=S)c(=O)c1N=Nc1ccc(Cl)cc1Cl`, the reporter increase was -0.0505% (inactive).
Turning to `CC1CCCCN1CCCNc1ccc(C(CC(N)=O)NC(=O)c2ccccc2)cc1[N+](=O)[O-]` (stereo not given), the reporter increase was 2.79% (inactive).
For `CC(=O)NCC(=O)N(Cc1ccco1)C1(C(=O)NC2CCCC2)CCCCC1` the value was -0.741% (inactive).
`O=C(NCCCn1ccnc1)c1cc(Br)c(Br)s1`: the reporter increase is -1.37% (inactive).
For `COC(=O)c1cccc(N(C(=O)c2ccco2)C(C(=O)NC2CCCC2)c2ccco2)c1` (stereo not given) the value was 1.26% (inactive); for `O=[N+]([O-])c1cc(S(=O)(=O)Nc2cccc(Cl)c2)ccc1N=Nc1c(O)[nH]c2ccccc12`, -5.47% (inactive); for `COC(=O)c1ccc(COC(=O)C2CCN(S(=O)(=O)c3c(Cl)cccc3Cl)CC2)o1`, 0.74% (inactive).
For `Cc1ccc(C)c(NC(=O)CCC(=O)N/N=C2/CC(=O)CC(C)(C)C2)c1` the value was 0.203% (inactive); for `Cc1ccc(OCC(=O)Nc2ccc(NC(=O)c3cccs3)cc2)c(C)c1`, 79.9% (active).
For `COCCNc1ncnc2c1ncn2[C@H]1CN(Cc2ccc(OC)cc2)C[C@@H](CO)O1` the value was 0.218% (inactive); for `CC(CNS(=O)(=O)c1ccc(Br)cc1)CN(C)C` (stereo not given), 0.673% (inactive); for `COc1cc(OC)c2c(-c3cccc(-c4cccc(N)c4)c3)cc(=O)oc2c1`, 4.55% (inactive).
Turning to `O=C(OC(C(=O)NC1CCCC1)c1ccc(F)cc1)c1ccno1` (stereo not given), the reporter increase is 3.11% (inactive).
Under `C=CCn1c(SCC(=O)NCC2CCCO2)nc2sc(C)c(C)c2c1=O` (stereo not given) stands -1.1% (inactive); under `CC(C)c1ccc(NC(=O)CCN2C(=O)c3ccc([N+](=O)[O-])cc3C2=O)cc1`, 1.26% (inactive).
Under `C=CCN1C(=O)c2ccc(C(=O)N3CCC(C(=O)OCC)CC3)cc2C1=O` stands 0.619% (inactive); under `Cn1c(=O)n(C)c2cc(S(=O)(=O)Nc3ccc(F)cc3)ccc21`, 2.56% (inactive); under `COC(=O)c1ccc(C(=O)NC2CC(C)(C)Cc3c2cnn3-c2ccc(F)cc2)nc1` (stereo not given), 26.7% (active).
Under `O=C1[C@H]2[C@@H](c3ccc(F)cc3)N3C(=O)N(c4ccc(C(F)(F)F)cc4)C(=O)[C@@]3(Cc3ccccc3)[C@H]2C(=O)N1C1CCCCC1` stands -7.93% (inactive); under `Cc1ccc2nc(-c3ccncc3)cc(C(=O)Nc3ccc(OC(F)F)cc3)c2c1`, -8.25% (inactive); under `O=C(COC(=O)Cn1cnc2ccccc2c1=O)NCc1ccccc1Cl`, 0.775% (inactive).
For `CCc1nnc(NC(=O)C2CC(=O)N(c3ccc4c(c3)OCCO4)C2)s1` (stereo not given), the reporter increase was 1.58% (inactive).
For `O=C(CCNS(=O)(=O)c1ccccc1)NCCSc1ccc(Br)cc1` the value was 2.32% (inactive); for `Cc1ccc(F)c(S(=O)(=O)NC(=O)C2(C)CCN2C(=O)CCc2cccs2)c1` (stereo not given), 2.26% (inactive).
Turning to `NC(=O)CC(NC(=O)Cc1cccc2ccccc12)c1ccc(NCc2cc(F)ccc2F)c([N+](=O)[O-])c1` (stereo not given), the reporter increase is 16% (inactive).
On to `CC(=O)NC(Cc1ccc(F)c(F)c1)C(=O)NC1CCN(c2nnnn2-c2ccccc2)CC1` (stereo not given), for which the reporter increase is 0.485% (inactive).
Take `COc1cc(C(=S)N2CCOCC2)cc(OC)c1OC(=O)c1cc([N+](=O)[O-])c(C)c([N+](=O)[O-])c1`: the reporter increase was 1.27% (inactive).
Take `CC(NCc1cccs1)C(=O)Nc1cc(Cl)cc(Cl)c1` (stereo not given): the reporter increase was 0.0655% (inactive).
For `Cc1cc(S(=O)(=O)c2cc3ccc(O)c(C)c3oc2=O)ccc1F` the value was 1.14% (inactive); for `O=C(CNCc1ccco1)Nc1cc(S(=O)(=O)N2CCOCC2)ccc1N1CCCC1`, 2.55% (inactive); for `Cc1cc(O)ccc1-c1cc(C(=O)NCc2cc(C(F)(F)F)cc(C(F)(F)F)c2)[nH]n1`, 1.18% (inactive).
Under `Cc1cc(C)c2nc(SCC(=O)N(C)C3CCS(=O)(=O)C3)cc(C)c2c1` (stereo not given) stands -2.35% (inactive); under `C/C(=N\NC(=O)OC(C)(C)C)c1ccc[nH]1`, -4.4% (inactive).
Under `CC[C@H](C)C(=O)N[C@H]1CCCN1C(=O)/C=C/c1ccccc1` stands -0.751% (inactive); under `CC(=O)NC(c1ccccc1)c1nc(-c2ccccc2C)cs1` (stereo not given), 11.9% (inactive).
For `CCCC(=O)Nc1nc2ccc(NC(=O)c3c(F)c(F)c(OC)c(F)c3F)cc2s1`, the reporter increase was 45.8% (active).
Under `OCc1ccc(-c2ccccc2)c(-c2ccccc2)c1` stands 2.12% (inactive); under `O=C1C2C3C=CC(C3)C2C(=O)N1c1ccc(S(=O)(=O)Nc2nccs2)cc1` (stereo not given), -0.133% (inactive).
On to `Cn1ccc(=Nc2ccc(NC(=O)c3ccc(N=c4ccn(C)c5ccc([N+](=O)[O-])cc45)cc3)cc2)cc1`, for which the reporter increase was 32.9% (active).
As to `COCCNC(=O)CN1C(=O)CSc2ncccc21`, the reporter increase was 3.24% (inactive).
In the case of `COc1ccc(C(=O)NCC(c2ccco2)N2CCc3ccccc32)cc1OC` (stereo not given), the reporter increase is 2.39% (inactive).
